Shown is part of a subset that was picked to be rich in hits.
Pf Dd2 inh: inhibitors of Plasmodium falciparum Dd2 growth; P. falciparum Dd2 growth, SYBR Green, 72 h; Potency, µM (doses to about 28.9 µM), hits mostly inhibitors; 4.3% of 120,000 active; AID 1347417; active = well fitted inhibition curve with a large enough effect; note: nearly all actives have a fitted effect of over 65% in size
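Readout: SYBR Green fluorescence, 485 nm excitation, 535 nm emission, after ~16 h lysis at 37C. Before that, Dd2-infected red cells (2.5% hematocrit) grew 72 h with compound, 29 uM top final concentration.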
Hits are given with their value; – = inactive; [ ] = remark or other dose.

SMILES	Pf Dd2 inh
CCOc1ccc(S(=O)(=O)c2cn(Cc3ccccc3C)c3ccc(OC)cc3c2=O)cc1	4.5µM
Cc1c(C(=O)OCCOc2ccccc2)[nH]c2c1C(=O)CC(c1ccc(C(C)(C)C)cc1)C2 (stereo unspecified)	4µM
Cn1nccc1C(=O)N1CC(c2ncc3c(-c4ccccc4)nccn23)C1	–
Cc1cc(C)cc(NC(=O)CN2C(=O)CN=C(c3ccccc3)c3cc(Cl)ccc32)c1	–
Cc1c(C(=O)Nc2ccccc2Cl)oc2ccc(S(=O)(=O)N3CCCCC3)cc12	–
CC1=C[C@@H](CNS(C)(=O)=O)[C@H](C(C)C)C[C@H]1Cc1nnc(-c2cncn2C)o1	–
O=C(N[C@H]1CO[C@H]2[C@@H]1OC[C@@H]2n1nnnc1Oc1ccc(-n2ccnc2)cc1)N1CCOCC1	–
CS(=O)(=O)N1C[C@@H]2CN(C(=O)NC3CCCC3)C[C@]2(C(=O)O)C1	–
O=C1NC2(CCCN(Cc3ccsc3)C2)COc2ccccc21 (stereo unspecified)	–
CC[C@H]1CN(S(=O)(=O)c2c(C)noc2C)CC[C@H]1CC(=O)N1CCC(C(=O)OC)CC1	–
CC(C)CS(=O)(=O)c1ncc(CN(C)Cc2cnn(C)c2)n1Cc1ccccc1	–
CCCOc1cccc(-c2nc(C(=O)NCC)cs2)c1	–
COc1ccc(CN2CCNc3cc(Nc4ccccc4)ncc3C2)cc1O	–
Cc1cnc(C(=O)N2CCCC(c3nc(-c4cccnc4)no3)CCNC(=O)CC2)cn1 (stereo unspecified)	–
COc1cc2nc(Nc3ccc(F)cc3)nc(N)c2cc1OC	2.51µM
O=C([C@@H]1C[C@H](Oc2ccccc2)CN1C(=O)C1CCCC1)N1CCOCC1	–
CC(NC(=O)C1CCN(C(=O)c2ncn3c2COC(c2ccc(Cl)cc2)C3)CC1)c1ccccc1 (stereo unspecified)	–
Cc1ccc2[nH]c(=O)c(CCC(=O)NC3CCN(Cc4ccccc4)CC3)cc2c1	7.1µM
COc1cc2c(cc1OC1CCCC1)NC(=O)C21CCN(c2ncccn2)CC1	–
COc1ccc(NC(=O)CSc2c3c(nc4ccccc24)CCC3)cc1Cl	–
Cc1ccccc1C(=O)N1C[C@@H](COCC2CC2)[C@H](c2ccncc2)C1	–
Cc1cccc(C(=O)NC2CCN(c3cn[nH]c(=O)c3)CC2)c1	–
CC(C)S(=O)(=O)c1oc(-c2ccc(F)cc2)nc1S(=O)(=O)c1ccccc1	6.3µM
COc1ccc(NC(=O)c2cc3c(N(C)Cc4ccccc4)nc(C)cn3n2)cc1OC	–
Cc1ccc(NC(=O)Cn2nc(Cc3ccncc3)c3ccccc3c2=O)c(Cl)c1	–
SMILES	Pf Dd2 inh
CN1C(=O)[C@H]2CN(Cc3ccc(Br)cc3)C[C@H]2C1=O	–
Cc1noc(C)c1Cn1cnc(-c2ccccc2)c1-c1ccc(CO)o1	–
CNC(=O)[C@@H]1CN(C(=O)c2ccc3c(c2)OCO3)C[C@H]1c1n[nH]c(C)n1	–
CCCNC(=O)N1CCCCC1c1noc(COc2ccc(C)cc2)n1 (stereo unspecified)	–
Cc1cnc(CC2CCCN(C(=O)c3ccnn3C)C2)n1C(C)C (stereo unspecified)	–
Cc1cccc(CCNC(=O)CN(c2ccc(C(C)C)cc2)S(=O)(=O)c2c(C)nn(C)c2C)c1	10µM
COc1ccc(NC(=O)CCn2cnnn2)cc1NC(=O)c1ccccc1	–
COc1ccc(C(=O)NCC2Cn3cccc3C(=O)N2C)cc1 (stereo unspecified)	–
CNC(=O)c1ccc2ccnn2c1	–
CC(=O)NCC(c1ccc2c(c1)OCO2)N1CCN(c2ccccc2)CC1 (stereo unspecified)	–
CC(C)c1ccc(CC(=O)N2CCCc3ncc(C(=O)Nc4cccc(C(F)(F)F)c4)cc32)cc1	–
COc1cc2c(cc1OCc1ccccc1)N(C(=O)C(C)C)CC21CCN(C)CC1	–
COc1ccc(C(=O)NC2CCN(C(=O)N3CC4CC(C3)[C@H]3CCCC(=O)N3C4)CC2)cn1 (stereo partly specified)	–
COc1ccc(CN2CCC3(CC2)NC(=O)c2ccccc2O3)cc1	13µM
Nc1n[nH]c(C(=O)N2C[C@@H](C(=O)O)[C@H](C3CC3)C2)c1Cl	–
COc1ccc2nc([C@H]3CCN(C(C)C)C3)[nH]c2c1	32µM
Cc1csc(CN(C)C(=O)CN2C[C@@H]3CC[C@H](CC2=O)N3)n1	–
O=C(CC1CCS(=O)(=O)C1)N1CCCC(c2ccccc2)(c2ccccc2)C1 (stereo unspecified)	–
COCCNC(=O)c1ccc(OC2CCN(S(C)(=O)=O)CC2)c(Cl)c1	–
COc1ccc(CC(=O)NC(C)C(=O)N2CCN(c3ccccn3)CC2)cc1 (stereo unspecified)	–
Fc1ccccc1-c1noc(-c2nc(C3CC3)no2)n1	–
Fc1ccc(-c2nnc3ccc(NCc4cnccn4)nn23)nc1	–
COc1ccc(CNC(=O)N2CCC3(CC2)CC(Cc2nc(C4CC4)no2)CCO3)cc1 (stereo unspecified)	–
COc1cc2c(cc1CCc1ccccc1)N(C(=O)CC(C)C)CC21CCN(C(C)=O)CC1	4µM
COCC(=O)NC1CCC12CCN(C(=O)CC1CCCC1)CC2 (stereo unspecified)	–
SMILES	Pf Dd2 inh
O=C(c1ccc(Cl)cc1)N1CCC(n2c(=O)[nH]c3ccccc32)CC1	–
COc1cc2c(cc1CCc1ccccc1)N(C(=O)c1ccn(C)n1)CC21CCN(C(C)=O)CC1	10µM
CCc1ccc(NC(=O)CSc2nc(-c3ccccc3)c(C#N)c(=O)[nH]2)cc1	–
c1ccc(Nc2cc3c(cn2)CN(CC2CC2)CCN3)cc1	13µM
Cc1cccc(CN2CCCC(O)(CN3CCOCC3)C2=O)c1 (stereo unspecified)	–
CN1CC(=O)N(c2ccccc2F)Cc2c(NC3CCCC3)ncnc21	–
COc1ccc(-c2ccc3nnc(CNC(=O)c4cccc(OC)c4)n3n2)cc1	–
COc1ccc(NC(=O)c2nnn(CC(=O)Nc3c(C)cc(C)cc3C)c2N)cc1OC	–
Cc1ccc(-c2cc(C(=O)N3CCC(Cc4nncn4CC4CC4)CC3)c3ccccc3n2)cc1C	2.8µM
CC(C)c1cccc(NC(=O)CN2C(=O)C(c3ccccc3)=NC23CCCC3)c1	–
Cc1ccc(S(=O)(=O)c2nc(-c3cccs3)oc2SC(C)C)cc1	–
CCC(=O)N1[C@H]2CC[C@@H]1c1cnc(-c3ccc(F)cc3)nc1C2	–
COc1ccc(N2CCN(C(=O)CSc3n[nH]c(-c4ccccc4Cl)n3)CC2)cc1	–
Cc1ncsc1CCC(=O)N1C[C@@H](c2ccccc2)[C@@H]2[C@H]1C1CCN2CC1	–
N#Cc1cccc(C(=O)N2CCCCCCNC(=O)CC2c2ccccc2)c1 (stereo unspecified)	–
COc1cc(OC)c(N(C)C(=O)c2cc3c(s2)-c2ccccc2OC3)cc1Cl	8.91µM
O=C1NC2(CCN(Cc3ccccc3)C2)Oc2ccccc21 (stereo unspecified)	–
CC(NC(=O)c1cc2c(s1)CCN(C(=O)c1ccccc1)C2)c1ccc(F)cc1 (stereo unspecified)	–
O=C(Cn1ccn2nc(-c3ccc(F)cc3)c(CO)c2c1=O)N1CCc2ccccc21	–
